Compound activity: PubChem, several laboratories
ARNT-TACC3 inh: disruptors of human ARNT/TACC3 interaction. AlphaScreen His-ARNT PAS-B/GST-TACC3 binding, luminescence; TACC3 fragment carries E629A point mutation. Q9Y6A5. inhibition, % at 9.99 µM. 390,000 compounds, 0.66% hits;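 active = mean inhibition of replicates at least 50% and at least half of replicates each reaching 50%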
ABCB6 inh 2: inhibitors of human ABC transporter ABCB6; 360,000 compounds, 0.19% hits; K562-ABCB6 porphyrin accumulation, flow cytometry, 1 h; stronger effect = lower value; Q9NP58; AID 602162; fluorescence ratio to DMSO, % at 10 µM;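 active = fluorescence ratio to DMSO below 75%, the collection mean minus 3 SD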;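 note: signal is porphyrin accumulated inside mitochondria; lower ratio means ABCB6 inhibition with less porphyrin fluorescence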
INS-1E GSIS act: GLuc luminescence reporter in INS-1E cells, primary screen for activators of glucose-dependent secretion of insulin; INS-1E GLuc reporter insulin secretion, 2-3 h; activation, % at 16.6 µM; 370,000 compounds, 0.61% hits;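 active = lowest replicate activation of at least 40%, so every replicate reaches that level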
hiPSC survival: hiPSC single-cell survival enhancement | ATPlite luminescence; 100% = ROCK inhibitor wells, 0% = DMSO | survival enhancement, % at 20 µM | 360,000 compounds, 0.044% hits | AID 602274; in the data active = survival enhancement above about 18%;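 note: cells exposed to compounds for 16 hours before the ATP read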
CendR NRP1 mod: NRP-1/CendR interaction modulation; O14786; FAM-RPARPAR peptide binding to NRP-1, fluorescence polarization; inhibition, % at 25 µM; 360,000 compounds, 0.85% hits; AID 602438;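 active = inhibition or corrected inhibition above about 18%, plus a signal ratio from 0.5 to 1.5, limit read from the data, passing the limit was not always enough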
Of the large screens only hits and unclear results are named; the others gave an inactive call. In the library only some 1.8% were active in any assay of this set; here they are far more common.

C=CCC(=O)N1CCC(n2nccc2NC(=O)CCOc2ccccc2)CC1	CendR NRP1 mod 28 (no result: ARNT-TACC3 inh)
COC(=O)c1ccc(NC(=O)Nc2ccc(F)cc2)cc1	CendR NRP1 mod 26 (no result: INS-1E GSIS act)
Cc1ccc(S(=O)(=O)N(C)C[C@@H]2Oc3c(NC(=O)CCCCCC(=O)Nc4ccccc4N)cccc3C(=O)N([C@H](C)CO)C[C@@H]2C)cc1	none (no result: ARNT-TACC3 inh, ABCB6 inh 2, hiPSC survival, CendR NRP1 mod)
CC(C)(C)c1ccc(C(=O)Nc2nnc(C3=COCCO3)o2)cc1	none
COc1ccc(-n2c3c(c(=O)[nH]c2=O)C(NS(=O)(=O)c2ccc(Cl)cc2)(C(F)(F)F)C(=O)N3)cc1 (stereo not given)	INS-1E GSIS act 55
CCCCC1=CC2=CC(=O)C(C)(OC(=O)CC)C(=O)C2=CN1CC(C)C (stereo not given)	none (no result: ARNT-TACC3 inh)
Cc1ccc(Nc2nc(C)c(CCC(C)C)c(=O)[nH]2)cc1	none (no result: INS-1E GSIS act)
COc1ccc([C@@H]2C/C=C\C[C@H](c3ccc(F)cc3)NC(=O)CCC(=O)N2)c(OC)c1	none (no result: ARNT-TACC3 inh, ABCB6 inh 2, hiPSC survival, CendR NRP1 mod)
Cc1ccc2c(c1)C(c1ccncc1)=NNC(c1ccc(F)cc1)=N2	CendR NRP1 mod 35.8
CN1C(=O)c2cc(NC(=O)c3cccs3)ccc2OC[C@@H]2O[C@H](CC(=O)NCC3CC3)CC[C@H]21	none (no result: ABCB6 inh 2, hiPSC survival, CendR NRP1 mod)
CC(C)c1nnc(NC(=O)c2cnccn2)s1	ARNT-TACC3 inh 50 (no result: INS-1E GSIS act)
Fc1ccc(CCNC(=S)Nc2ccc(F)cc2)cc1	none (no result: ARNT-TACC3 inh, INS-1E GSIS act)
O=C(C[C@H]1C=C[C@@H](NC(=O)Nc2cc(F)ccc2F)[C@@H](CO)O1)NCc1ccccn1	none (no result: ABCB6 inh 2, hiPSC survival, CendR NRP1 mod)
C[C@H]1CN([C@@H](C)CO)C(=O)c2cc(NC(=O)Nc3cccc4ccccc34)ccc2O[C@@H]1CN(C)Cc1ccc(-c2ccccc2)cc1	CendR NRP1 mod 25
Cc1cc(C(=O)OCC(=O)NCc2ccc(F)cc2)c2ccccc2n1	none (no result: ARNT-TACC3 inh)
CC(C)NC(=O)Nc1ccc2c(c1)C(=O)N([C@H](C)CO)C[C@@H](C)[C@H](CN(C)Cc1ccc(-c3ccccc3)cc1)O2	none (no result: ABCB6 inh 2, hiPSC survival, CendR NRP1 mod)
COC(=O)C(C)Sc1nnc(SC(C)C(=O)OC)s1 (stereo not given)	CendR NRP1 mod 36
CCOC(=O)C1=C(C)N(CCCC(=O)O)C(=O)NC1c1ccccc1 (stereo not given)	CendR NRP1 mod 29.9
CCN(CC)C(=O)c1cccc(-c2csc(C(NC(C)=O)c3ccccc3)n2)c1 (stereo not given)	none (no result: ARNT-TACC3 inh)
CO[C@@H]1CN(C)C(=O)c2ccc(NC(=O)c3ccccc3F)cc2OC[C@H](C)N(CC2CCOCC2)C[C@H]1C	none (no result: ABCB6 inh 2, hiPSC survival, CendR NRP1 mod)
COC(=O)C[C@@H]1CC[C@@H]2[C@H](COC[C@@H](O)CN2CCC(F)(F)F)O1	none (no result: ABCB6 inh 2, hiPSC survival, CendR NRP1 mod)
CCCNC(=O)C[C@@H]1C[C@@H]2c3cc(NC(=O)C4CCOCC4)ccc3O[C@@H]2[C@H](CO)O1	none (no result: ABCB6 inh 2, hiPSC survival, CendR NRP1 mod)
COc1ccccc1COc1ccc2c(C)c(CC(=O)O)c(=O)oc2c1C	CendR NRP1 mod 36
COc1ccc(C(=O)OCC(=O)NC(=O)NC2CCCC2)cc1OC	INS-1E GSIS act 56
C=CCC(C#Cc1ccc(C)cc1)N(CC)CC (stereo not given)	CendR NRP1 mod 29 (no result: INS-1E GSIS act)
CC12CCC(C(=O)N(CSC(=S)N/N=C\c3ccccc3O)C1=O)C2(C)C (stereo not given)	ARNT-TACC3 inh 66 (no result: INS-1E GSIS act)
COc1ccc(CCN=C(N)NS(=O)(=O)c2ccc(C)c(C)c2)cc1OC	INS-1E GSIS act 91
CC1=NN(C(N)=S)C(=O)C1N=Nc1c(C)n(C)n(-c2ccccc2)c1=O (stereo not given)	ARNT-TACC3 inh 47
COc1cc(O)c(C(CC(=O)N2CCOCC2)c2ccc(N(C)C)cc2)c(OC)c1 (stereo not given)	CendR NRP1 mod 24
CN(C)CCCn1c(=S)[nH]c2ccccc2c1=O	none
COc1ccc(S(=O)(=O)NC(N)=NCCc2ccc(OC)c(OC)c2)cc1C	none (no result: ARNT-TACC3 inh)
O=C(NC1CCS(=O)(=O)C1)C1CCCC1 (stereo not given)	none
CN1CCN(C(=O)C[C@H]2CC[C@@H]3[C@H](COC[C@@H](O)CN3Cc3ccc4c(c3)OCO4)O2)CC1	none (no result: ABCB6 inh 2, hiPSC survival, CendR NRP1 mod)
O=C(NC1CCCC1)N[C@H]1CC[C@H](CC(=O)N2CCOCC2)O[C@H]1CO	none (no result: ABCB6 inh 2, hiPSC survival, CendR NRP1 mod)
Cc1ccc(-n2c(-c3nn(C)c(C)c3Cl)n[nH]c2=S)cc1	CendR NRP1 mod 20.3 (no result: ARNT-TACC3 inh, INS-1E GSIS act)
Cc1cccn2cc(CCNS(=O)(=O)c3cccs3)nc12	INS-1E GSIS act 42
CCc1nnc(N/N=C/c2cc(Br)c(O)cc2O)n1N	ARNT-TACC3 inh 63 (no result: INS-1E GSIS act)
COc1cccc(CN2[C@@H]3CNC[C@H]2C3c2ccc(/C=C/c3ccccc3)cc2)c1 (stereo not given in full)	none (no result: ARNT-TACC3 inh, ABCB6 inh 2, hiPSC survival, CendR NRP1 mod)
CC1=NN(C(N)=S)C(=O)C1N=Nc1ccccc1C (stereo not given)	INS-1E GSIS act 65
C[C@H]1CN([C@@H](C)CO)C(=O)c2cc(NC(=O)Nc3ccccc3)ccc2O[C@H]1CN(C)S(=O)(=O)c1cccs1	none (no result: ABCB6 inh 2, hiPSC survival, CendR NRP1 mod)
C[C@H]1CN([C@@H](C)CO)C(=O)c2cc(C3=CCCC3)cnc2O[C@@H]1CN(C)C(=O)C1CC1	none (no result: ARNT-TACC3 inh, ABCB6 inh 2, hiPSC survival, CendR NRP1 mod)
COc1cccc(C2CC(c3ccccc3Cl)n3ncnc3N2)c1 (stereo not given)	CendR NRP1 mod 30.1 (no result: INS-1E GSIS act)
